Assay outcomes deposited in PubChem by National Center for Advancing Translational Sciences (NCATS).
This is one part of a sample in which hits are shown more often than they occur.
AmpC detergent = inhibitors of E. coli AmpC beta-lactamase with detergent | P00811 | AmpC hydrolysis of nitrocefin, absorbance 480 nm, 0.01% Triton | Potency, µM (series often up to 114 µM), without a hit: at the highest dose activity change, negative = inhibition, hits mostly inhibitors | actives 0.041% (n = 370,000) | AID 485294;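 also: potency is read from the fitted curve at half-maximal effect; 0% = no-compound wells and -100% = no-enzyme wells; nearly all actives have a fitted effect of over 25% in size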
Target sequence (P00811 whole entry, looked up): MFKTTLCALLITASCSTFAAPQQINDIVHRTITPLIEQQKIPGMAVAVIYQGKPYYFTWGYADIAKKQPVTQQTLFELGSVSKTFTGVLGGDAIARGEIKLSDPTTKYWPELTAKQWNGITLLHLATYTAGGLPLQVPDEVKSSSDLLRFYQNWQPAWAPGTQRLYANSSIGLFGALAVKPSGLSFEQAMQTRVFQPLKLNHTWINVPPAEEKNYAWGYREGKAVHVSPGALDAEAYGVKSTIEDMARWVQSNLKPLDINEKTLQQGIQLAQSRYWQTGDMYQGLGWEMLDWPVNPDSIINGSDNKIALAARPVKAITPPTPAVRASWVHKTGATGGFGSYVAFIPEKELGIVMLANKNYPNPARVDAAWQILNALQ
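AmpC (5.3 nM in the dispensed reagent) in 20 mM phosphate pH 7.0 with 0.01% (detergent screen) or 0.0001% Triton X-100 was preincubated with compounds for 15 min at room temperature. Nitrocefin was then added from an 800 uM solution, and hydrolysis was followed at 480 nm.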
Shiga inhibitor = blocks Shiga toxin action in Vero cells; Vero cells, Shiga toxin protein synthesis inhibition reporter; inhibition, % at 38.7 µM; actives 9.2% (n = 290,000); in the data active = inhibition mostly above about 28%, no sharp cut-off; inactive = mostly below about 43%; also: 0% is about no effect
AMA1-RON2 inh = disrupts binding of P. falciparum AMA1 to RON2. AlphaScreen AMA1-biotinylated RON2 peptide binding. Potency, µM (highest dose often 58.2 µM), without a hit: at the highest dose activity change, negative = inhibition, usual class: inhibitors. actives 0.2% (n = 360,000). AID 720542;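 also: potency is read from the fitted curve at half-maximal effect; 0% = vehicle wells and -100% = peptide control; nearly all actives have a fitted effect of over 45% in size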
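AMA1 (3D7) with his tag at 25 nM final met compounds first, then biotinylated RON2 peptide at 25 nM; detection used donor plus acceptor beads, 10 µg/mL apiece, read by AlphaScreen after 30 min at room temperature.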
AmpC no deterg = blocks E. coli AmpC beta-lactamase in detergent-free assay. AmpC nitrocefin hydrolysis, absorbance 480 nm, 0.0001% Triton. Potency, µM (series often up to 57.1 µM), inactives show top-dose activity change, negative = inhibition, usual class: inhibitors. P00811. actives 0.52% (n = 330,000);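 also: potency is read from the fitted curve at half-maximal effect; plate controls were no compound for no effect and no enzyme for full effect; nearly all actives have a fitted effect of over 20% in size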
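AmpC (5.3 nM in the dispensed reagent) in 20 mM phosphate pH 7.0 with 0.01% (detergent screen) or 0.0001% Triton X-100 was preincubated with compounds for 15 min at room temperature. Nitrocefin was then added from an 800 uM solution, and hydrolysis was followed at 480 nm.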
Cycloheximide cs = affects cycloheximide protein synthesis inhibition readout, counter-screen | cell reporter, cycloheximide protein synthesis inhibition counterscreen | max response, % | actives 12% (n = 300,000) | AID 2314; in the data active = max response mostly above about 13%, no sharp cut-off; inactive = mostly below about 14%; also: read at 38.3 µM for the half of the compounds with a filed dose; 0% is about no effect
SARS PLpro yeast = blocks SARS-CoV papain-like protease in a yeast assay | AID 485353 | Potency, µM (titrated, usually from 32.9 µM), without a hit: at the top dose activity, positive = growth rescue, hits mostly activators | S. cerevisiae expressing SARS-CoV PLpro, growth rescue | actives 0.19% (n = 330,000); calls by dose curve; also: potency is read from the fitted curve at half-maximal effect; 0% is about no effect; nearly all actives have a fitted effect of over 55% in size
Starred values were filed as active, the others as inactive. Unless noted, calls follow the shape of the dose curve; as a rule, active = well fitted curve in the direction sought with a large enough effect; inconclusive = small, poorly fitted or top-dose-only effect, or another doubt; inactive = no such curve, though single readings can be large; an effect the other way counts as inactive or inconclusive.

How did Cc1ccc(S(=O)(=O)N2CCCCC2)cc1NC(=O)COC(=O)c1cc[n+]([O-])cc1 do in these assays?
AmpC detergent: 6%; Shiga inhibitor: 11; AMA1-RON2 inh: 15%; AmpC no deterg: -26%; Cycloheximide cs: 4; SARS PLpro yeast: -5%

How did C[C@@H]1CN([C@@H](C)CO)C(=O)CCCn2cc(nn2)CO[C@H]1CN(C)S(=O)(=O)c1ccc2c(c1)OCCCO2 do in these assays?
AMA1-RON2 inh: -6%

What do the screens show for `COc1ccc(-c2cc(-c3ccccc3)nc3c2COc2ccccc2-3)cc1`?
AmpC detergent: 0%

What do the screens show for `CCCNC(=O)c1cccc(COCC(F)(F)F)c1`?
AMA1-RON2 inh: -6%

How did CC(C)c1ccc(NC(=O)N2CCOCC2)cc1 do in these assays?
AmpC detergent: -9%; Shiga inhibitor: 62*; AMA1-RON2 inh: 7%; AmpC no deterg: -1%; Cycloheximide cs: 39*; SARS PLpro yeast: 2%

What do the screens show for `CC(C)(C)NC(=O)COc1ccc2oc3c(c2c1)CCCC3`?
AmpC detergent: -7%; Shiga inhibitor: 60; AMA1-RON2 inh: -18%; AmpC no deterg: 1%; Cycloheximide cs: 18*; SARS PLpro yeast: -2%

Results for COc1ccc(-c2c(-c3cc(OC)cc(OC)c3)n(C)c3ccc(-c4cnc(N)nc4)cc23)cc1 ?
AMA1-RON2 inh: 0%; AmpC no deterg: -37%; SARS PLpro yeast: 0%

How did CC(CCn1cccn1)NC(=O)c1cc(COc2ccc(F)cc2Cl)on1 (centres undefined) do in these assays?
AmpC detergent: 7%; Shiga inhibitor: 4; AMA1-RON2 inh: 0%; AmpC no deterg: 56%; Cycloheximide cs: 1; SARS PLpro yeast: -1%

Results for CC(C)(C)c1ccc(Cn2cnc(-c3ccc([N+](=O)[O-])cc3)c2)cc1 ?
AmpC detergent: -11%; Shiga inhibitor: 54*; AMA1-RON2 inh: -28%; AmpC no deterg: -12%; Cycloheximide cs: 40*; SARS PLpro yeast: 4%

What do the screens show for `N#Cc1cnn(-c2ccc([N+](=O)[O-])cc2[N+](=O)[O-])c1N`?
AMA1-RON2 inh: -7%

How did Cc1ccc(C)c(OCc2nc(-c3cccnc3)no2)c1 do in these assays?
AmpC detergent: -5%; Shiga inhibitor: 30; AMA1-RON2 inh: 24%; AmpC no deterg: 7%; Cycloheximide cs: 10; SARS PLpro yeast: inconclusive

What do the screens show for `CC(Sc1ccccc1)C(=O)NCCc1ccccc1` (centres undefined)?
AmpC detergent: inconclusive; Shiga inhibitor: 32*; AMA1-RON2 inh: -8%; AmpC no deterg: -6%; Cycloheximide cs: 24*; SARS PLpro yeast: -1%

Results for CCOc1ccc(C(=O)COC(=O)c2cccc(-n3cnnn3)c2)cc1 ?
AmpC detergent: -12%; Shiga inhibitor: 51*; AMA1-RON2 inh: 2%; AmpC no deterg: -12%; Cycloheximide cs: 56*; SARS PLpro yeast: 7%

What do the screens show for `O=[N+]([O-])c1ccc(Oc2ccc(/C=N/O)cc2)nc1`?
AmpC detergent: -11%; Shiga inhibitor: -17; AMA1-RON2 inh: -9%; AmpC no deterg: -11%; Cycloheximide cs: 1; SARS PLpro yeast: 0%

What do the screens show for `O=C(Nc1cccc(C(=O)NC2CCCC2)c1)c1ccccc1`?
AmpC detergent: inconclusive; Shiga inhibitor: 9; AMA1-RON2 inh: 5%; AmpC no deterg: -21%; Cycloheximide cs: 13; SARS PLpro yeast: 2%

How did CCN(CC)C(=O)c1cc2sc3ccccc3c2s1 do in these assays?
AmpC detergent: -8%; Shiga inhibitor: 106*; AMA1-RON2 inh: 2%; AmpC no deterg: 21%; Cycloheximide cs: 71*; SARS PLpro yeast: -29%

Results for CCOC(=O)N(C)c1ccc(C(O)(C(F)(F)F)C(F)(F)F)cc1 ?
AmpC detergent: 3%; Shiga inhibitor: 15; AMA1-RON2 inh: -7%; AmpC no deterg: 28%; Cycloheximide cs: 9; SARS PLpro yeast: 0%
